Screens: PubChem, several laboratories
eLon inh: inhibits E. coli Lon protease; P0A9M0; purified E. coli Lon protease, fluorescence polarization; inhibition, % at 7.94 µM; actives 0.42% (n = 360,000); AID 602123; in the data active means inhibition above about 13%, passing the limit was not always enough;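 further: 0% = enzyme with probe and DMSO and 100% = no enzyme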
GLD-1 RNA inh: GLD-1-TGE RNA interaction inhibition (C. elegans); AID 2280; actives 0.44% (n = 320,000); inhibition, % at 5.96 µM; Q17339; purified GLD-1 + fluorescein TGE RNA, fluorescence polarization;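 active means percent inhibition above a per-plate cutoff, the plate mean of test compounds plus 3 SD, cut at about 30% in these data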;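 further: 0% = DMSO wells with GLD-1 and probe and 100% = wells lacking GLD-1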
Target sequence (Q17339 whole entry, looked up): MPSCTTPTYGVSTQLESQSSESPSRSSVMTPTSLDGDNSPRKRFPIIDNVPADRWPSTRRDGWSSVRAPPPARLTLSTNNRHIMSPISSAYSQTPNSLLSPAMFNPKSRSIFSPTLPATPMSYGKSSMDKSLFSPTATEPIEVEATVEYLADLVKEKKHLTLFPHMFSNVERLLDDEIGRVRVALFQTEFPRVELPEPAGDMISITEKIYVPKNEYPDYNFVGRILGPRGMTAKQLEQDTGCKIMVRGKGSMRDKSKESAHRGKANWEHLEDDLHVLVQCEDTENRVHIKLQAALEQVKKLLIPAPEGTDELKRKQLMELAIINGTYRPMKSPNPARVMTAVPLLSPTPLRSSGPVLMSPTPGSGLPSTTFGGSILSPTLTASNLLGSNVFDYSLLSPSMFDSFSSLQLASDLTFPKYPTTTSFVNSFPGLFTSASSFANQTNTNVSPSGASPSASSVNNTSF
LANA DNA inh: KSHV C-LANA DNA binding inhibition. MBP-C-LANA/FAM-LBS DNA binding, fluorescence polarization. inhibition, % at 9 µM. actives 0.078% (n = 340,000). AID 504423;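 active means highest replicate inhibition at or above 60% at 9 µM, even if other replicates fall short; inactive means all replicates below 60% inhibition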;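 further: 0% = neutral control wells and 100% = 4 µM acridine orange control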
LANA-H2A inh: blocks KSHV LANA binding to histone H2A/H2B | cell-free LANA-H2A/H2B peptide, fluorescence polarization | inhibition, % (concentration not given with the values) | actives 0.6% (n = 320,000); in the data active means inhibition mostly above about 10%, no sharp cut-off; inactive means mostly below about 6.7%
EBV gp42 block: EBV gp42 inhibition; Q1HVG2; Fluorescence polarization binding assay, mP read-out; inhibition, % (tested at 21.74 µM); actives 0.42% (n = 220,000); AID 1085; in the data active means inhibition above about 50%
Keap1-Nrf2 PPI: inhibitors of human Keap1-Nrf2 protein-protein interaction. Q14145. Keap1 Kelch-Nrf2 peptide fluorescence polarization, 1536-well. inhibition, % at 9.4 µM. actives 0.15% (n = 340,000). AID 504523; in the data active means inhibition above about 12%;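 further: human Keap1 Kelch domain with fluorescein labeled Nrf2 9mer peptide probe; 0% = neutral control wells and 100% = peptide positive control; higher means more block of Keap1 binding to Nrf2 peptide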
eLon confirm: confirmation of E. coli Lon protease inhibitors; shares compounds with eLon inh; purified E. coli Lon, fluorescence polarization; inhibition, % at 7.94 µM; actives 31% (n = 1,400); in the data active means inhibition above about 16%;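 further: 0% = enzyme with probe and DMSO and 100% = no enzyme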
Numbers without * were called inactive. Most compounds without a hit are left out; they make up all but 1.5% or so of the library.

For CCC(=NCc1ccco1)c1c(O)n(-c2ccc(Cl)cc2)c(=O)[nH]c1=O the results were eLon inh -8.9, GLD-1 RNA inh 0.1, LANA DNA inh 0.2, LANA-H2A inh -1.1, EBV gp42 block -4.3 and Keap1-Nrf2 PPI 1.5.
`Cc1ncc(CN2CCCC(C(=O)c3cccc(Cl)c3)C2)s1` (stereo not given) gave eLon inh -5.9, GLD-1 RNA inh 0.2, LANA DNA inh 0.5, LANA-H2A inh 3.1, EBV gp42 block -8.9 and Keap1-Nrf2 PPI 2.5.
For CC1CCCN(c2ccc(C(=O)N3CCC4(CC3)OCCO4)cc2[N+](=O)[O-])C1 (stereo not given) the results were eLon inh -2.1, GLD-1 RNA inh 1.5, LANA DNA inh -0.5, LANA-H2A inh -4.0, EBV gp42 block -3.2 and Keap1-Nrf2 PPI -2.1.
For CN1CCN(Cc2ccc(N)cc2)CC1 the results were eLon inh -3.5, GLD-1 RNA inh 6.0, LANA DNA inh -1.3, LANA-H2A inh -1.5, EBV gp42 block -3.7 and Keap1-Nrf2 PPI -3.0.
`Cc1nn(Cc2ccccc2)c(Cl)c1C(=O)O` gave eLon inh -1.2, GLD-1 RNA inh -2.2, LANA DNA inh -1.5, LANA-H2A inh 1.3, EBV gp42 block -13.6 and Keap1-Nrf2 PPI -2.7.
`O=c1[nH]c(O)c(C=NCCc2ccccc2)c(=O)[nH]1` gave eLon inh -7.0, GLD-1 RNA inh 8.2, LANA DNA inh 0.7, LANA-H2A inh -0.2, EBV gp42 block -31.6 and Keap1-Nrf2 PPI 0.4.
`CC(=NCc1ccc2c(c1)OCO2)c1c(O)n(-c2ccccc2)c(=O)[nH]c1=O` gave eLon inh 5.4, GLD-1 RNA inh 1.1, LANA DNA inh 2.4, LANA-H2A inh -2.2, EBV gp42 block -7.7 and Keap1-Nrf2 PPI 6.7.
O=c1[nH]c(=O)n(Cc2ccco2)c(O)c1C=NCc1ccc2c(c1)OCO2 was read as eLon inh 19.7*, GLD-1 RNA inh -1.4, LANA DNA inh 0.3, LANA-H2A inh -1.3, EBV gp42 block -96.1, Keap1-Nrf2 PPI -3.5 and eLon confirm 0.3.
Screening COc1cc(C(O)CNC(C)C)cc(F)c1OC (stereo not given) returned eLon inh 23.3*, GLD-1 RNA inh 3.3, LANA DNA inh 0.9, LANA-H2A inh 1.7, Keap1-Nrf2 PPI -0.5 and eLon confirm 6.9.
For CCCn1ncc(CN2CCCC(C(=O)c3cccc(OC)c3)C2)c1C (stereo not given) the results were eLon inh 12.5, GLD-1 RNA inh 1.0, LANA DNA inh -0.3, LANA-H2A inh 2.2, EBV gp42 block -11.0 and Keap1-Nrf2 PPI -4.1.
Screening CCC1(O)CCC2C3CCC4=CC(=O)CCC4C3CCC21CC (stereo not given) returned eLon inh -1.4, LANA DNA inh 1.2 and Keap1-Nrf2 PPI -0.1.
CCCCn1c(=O)c(C(=O)NCc2ccccc2OC)c(O)c2ccccc21 was read as eLon inh 66.3*, GLD-1 RNA inh 2.0, LANA DNA inh -0.3, LANA-H2A inh 5.0, Keap1-Nrf2 PPI -2.1 and eLon confirm -1.4.
`CN1CCN(Cc2cc(C(C)(C)C)c(O)c(C(C)(C)C)c2)CC1` gave eLon inh 25.2*, GLD-1 RNA inh 5.6, LANA DNA inh 0.8, LANA-H2A inh -0.6, EBV gp42 block 1.2, Keap1-Nrf2 PPI -7.7 and eLon confirm -9.1.
Cc1ccc(N=Cc2c(O)n(C)c(=O)n(C)c2=O)cc1 was read as eLon inh 46.0*, GLD-1 RNA inh -0.3, LANA DNA inh -0.3, LANA-H2A inh -2.9, Keap1-Nrf2 PPI 1.7 and eLon confirm -11.6.
For O=c1[nH]c(O)c(/C=C2\C=Nc3ccc(OCc4ccccc4)cc32)c(=O)[nH]1 the results were eLon inh 26.9*, GLD-1 RNA inh 45.7*, LANA DNA inh 4.7, LANA-H2A inh -8.1, Keap1-Nrf2 PPI -2.5 and eLon confirm 30.4*.
Screening CCOC(=O)C1CCCN(c2ccc([N+](=O)[O-])c3nonc23)C1 (stereo not given) returned eLon inh 192.8*, LANA DNA inh 89.7*, EBV gp42 block 127.1*, Keap1-Nrf2 PPI -10.9 and eLon confirm 186.4*.
COc1ccc2[nH]c(C)c(CCNCc3cccnc3)c2c1 was read as eLon inh 68.6*, GLD-1 RNA inh 20.4, LANA DNA inh 13.3, LANA-H2A inh 4.0, Keap1-Nrf2 PPI 8.1 and eLon confirm 32.9*.
`COc1ccc2cc(C(=O)C3CCCN(C4CCOCC4)C3)ccc2c1` (stereo not given) gave eLon inh 102.7*, GLD-1 RNA inh -5.4, LANA DNA inh -0.2, LANA-H2A inh -3.0, EBV gp42 block -9.7, Keap1-Nrf2 PPI -1.4 and eLon confirm -0.9.
For CCC1(NS(=O)(=O)c2ccc(N)cc2)C(=O)N(C)C(=O)N(C)C1=O the results were eLon inh -12.3, LANA DNA inh 0.6 and Keap1-Nrf2 PPI 3.8.
`O=P(/C(=N/O)N1CCOCC1)(N1CCOCC1)N1CCOCC1` gave eLon inh 7.5, GLD-1 RNA inh 9.6, LANA DNA inh -1.1, LANA-H2A inh -7.2, EBV gp42 block -29.5 and Keap1-Nrf2 PPI 0.9.
`Cc1nn(Cc2ccccc2Cl)c(Cl)c1C(=O)O` gave eLon inh 15.3*, GLD-1 RNA inh 3.5, LANA DNA inh -2.1, LANA-H2A inh -2.7, EBV gp42 block -16.8, Keap1-Nrf2 PPI -1.8 and eLon confirm -42.7.
Screening COC(=O)C1=C(c2cccc3c2S(=O)(=O)c2ccccc2-3)C[C@@H]2CC[C@H]1N2C(=O)N1CCc2cc(OC)c(OC)cc2C1 returned eLon inh 1.4, GLD-1 RNA inh 0.4, LANA DNA inh 2.3, LANA-H2A inh 3.4 and Keap1-Nrf2 PPI -0.6.
Screening CCCCn1c(O)c(C=NCc2ccc3c(c2)OCO3)c(=O)[nH]c1=O returned eLon inh -5.9, GLD-1 RNA inh -0.2, LANA DNA inh -1.2, LANA-H2A inh -4.4, EBV gp42 block -7.8 and Keap1-Nrf2 PPI 1.9.
For Nc1c2c(nc3ccccc13)CCN(Cc1ccccc1)C2 the results were eLon inh 197.8*, GLD-1 RNA inh 96.6*, LANA DNA inh 7.9, LANA-H2A inh 11.7, Keap1-Nrf2 PPI 10.5 and eLon confirm 1.8.
For Cc1nc2cc([N+](=O)[O-])ccc2c(=O)n1-c1ccccc1[N+](=O)[O-] the results were eLon inh 15.0*, GLD-1 RNA inh 9.8, LANA DNA inh -0.4, LANA-H2A inh -5.2, EBV gp42 block -8.0, Keap1-Nrf2 PPI 1.6 and eLon confirm -6.0.
